Measurements reported in PubChem BioAssay.
Activity calls are given as the source filed them. How the calls were made is not given here.

Target: Pantothenate synthetase (Mycobacterium tuberculosis (strain ATCC 25618 / H37Rv)) (UniProt P9WIL5)
Test: Recombinant Mtb pantothenate synthetase (PanC) inhibitors, coupled enzyme, confirmatory (AID 375);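 further: 0% = full reaction with vehicle and 100% = no enzyme background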
Conditions: coupled enzyme assay; at 10 µM, active compounds read high

Pantothenate synthetase (Mycobacterium tuberculosis (strain ATCC 25618 / H37Rv)), sequence (P9WIL5 whole entry, looked up): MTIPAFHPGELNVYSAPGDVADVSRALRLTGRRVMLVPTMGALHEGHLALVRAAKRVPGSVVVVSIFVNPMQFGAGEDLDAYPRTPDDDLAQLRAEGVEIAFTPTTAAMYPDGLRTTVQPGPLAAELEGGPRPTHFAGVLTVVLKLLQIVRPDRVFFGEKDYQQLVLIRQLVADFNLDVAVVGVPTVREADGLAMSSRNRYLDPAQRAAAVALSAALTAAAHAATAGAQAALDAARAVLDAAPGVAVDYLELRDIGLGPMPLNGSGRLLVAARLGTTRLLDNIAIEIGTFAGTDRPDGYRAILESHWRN

SMILES | inhibition
CCc1nnc(NC(=O)c2ccc(S(=O)(=O)NCC(C)C)cc2)s1 | 0% (inactive)
O=C(CN1C(=O)CC(c2ccco2)Sc2ccccc21)Nc1ccc2c(c1)OCCO2 (centres undefined) | 3% (inactive)
c1ccc(-c2ccccc2OCCn2cncn2)cc1 | 5% (inactive)
CS(=O)(=O)N1CCc2cc(S(=O)(=O)Nc3ccc4oc5c(c4c3)CCCC5)ccc21 | 3% (inactive)
CC(C)c1ccc(CNc2ccc(N3CCOCC3)cc2)cc1 | 2% (inactive)
O=C(c1cccc(F)c1)N1CCc2ccccc21 | 0% (inactive)
Cn1c2c(c(=O)n(C)c1=O)C(c1cccc(Br)c1)C1C(=O)c3ccccc3C1=N2 (centres undefined) | 9% (inactive)
CCOC(=O)N1CCN(C(=O)CSc2nnc(-c3cc(OC)cc(OC)c3)o2)CC1 | 0% (inactive)
O=C(O)C1C2CCC(O2)C1C(=O)NCCC1=CCCCC1 (centres undefined) | 3% (inactive)
CCOC(=O)C1=C(C)N(C)C(=O)NC1c1ccccc1OC (centres undefined) | 0% (inactive)
CC1(C)CC(=O)C2=C(C1)N(Cc1ccco1)C(=O)C2(NC(=O)C1CCCCC1)C(F)(F)F (centres undefined) | 4% (inactive)
COC(=O)Cn1c(=NC(=O)CSCC(=O)Nc2cc(C)on2)sc2ccccc21 | 0% (inactive)
O=C1CC(C(=O)Nc2ccccc2)C2(CCCC2)O1 (centres undefined) | 2% (inactive)
CCOC(=O)C1=C(C)Nc2ncnn2C1c1cc(OC)ccc1OC (centres undefined) | 0% (inactive)
CN(CC(=O)Nc1sccc1C#N)C1CCCCC1 | 0% (inactive)
FC(F)(F)c1cccc(N2CCN(Cc3cccnc3)CC2)c1 | 4% (inactive)
Cc1nnc2ccc(N3CCC4(CC3)OCCO4)nn12 | 0% (inactive)
COc1ccccc1-c1c(C)nn2c(N3CCC4(CC3)OCCO4)cc(C)nc12 | 5% (inactive)
Cc1ccc(C)c(N(CC(=O)NC2CCCC2)C(=O)CCCC(=O)Nc2ccccn2)c1 | 2% (inactive)
CCC(CC)C1C(C#N)=C(N)Oc2n[nH]c(C)c21 (centres undefined) | 0% (inactive)

SMILES | inhibition
COc1ccc2nc(S(=O)Cc3ncc(C)c(OC)c3C)[nH]c2c1 (centres undefined) | 4% (inactive)
COc1ccccc1CN1CC(C(=O)NCc2cccnc2)CC1=O (centres undefined) | 2% (inactive)
CCOCCCNC(=O)Cn1ncc2c(=O)oc3ccccc3c21 | 0% (inactive)
Cc1nc2ccccc2cc1O | 0% (inactive)
Nc1nnnn1/N=C/c1ccccc1OCc1ccccc1 | 0% (inactive)
O=C(CN1CCN(Cc2ccc3c(c2)OCO3)CC1)N1CCc2[nH]c3ccc(F)cc3c2C1 | 0% (inactive)
O=S(=O)(c1ccc2c(c1)OCCO2)N1CCN(Cc2ccc3c(c2)OCO3)CC1 | 4% (inactive)
CCC(C)Nc1nc2c(c(=O)n(C)c(=O)n2C)n1Cc1ccc(F)cc1 (centres undefined) | 3% (inactive)
CCCCS(=O)(=O)NC1=NCN(C2CCN(Cc3ccccc3)CC2)CN1 | 5% (inactive)
O=C(Cn1nnc(-c2cccs2)n1)OC1CCCCC1 | 4% (inactive)
CSc1ccc(S(=O)(=O)Nc2cccc(F)c2)cc1 | 0% (inactive)
CC1CCC(NC(=O)Cn2ncc3ccccc32)CC1 (centres undefined) | 0% (inactive)
COc1ccccc1N1CCN(C(=O)c2ccc(S(=O)(=O)N3CCCCCC3)cc2)CC1 | 2% (inactive)
Cc1cc(C)c2c(n1)nn1c(C3CC3)cc(C(F)(F)F)nc21 | 5% (inactive)
CCOC(=O)N1CCN(C(=O)CSc2nnc(Cc3ccccc3)o2)CC1 | 0% (inactive)
CCc1oc2ccccc2c1C(=O)c1cc(Br)c(O)c(Br)c1 | 0% (inactive)
CCOC(=O)C1C(=O)N(C(=O)c2ccc(OC)cc2)CC1c1ccccc1 (centres undefined) | 0% (inactive)
CN(CCNC(=O)c1ccc(N2CCCC2=O)cc1)CCc1ccccc1 | 0% (inactive)
O=C(CCC(=O)OCC(=O)c1ccccc1)NC1CCCCC1 | 2% (inactive)
